Measured values reported in PubChem BioAssay AID602162 (NMMLSC, 2011).
The campaign covered roughly 360,000 compounds. About 690 (0.19%) were called active. This is one part of a sample in which actives are shown more often than they occur.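 The calls were made as follows: active = fluorescence ratio to DMSO below 75%, the collection mean minus 3 SD; inconclusive = too few cells collected in the well; inactive = the rest.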

biological target: ATP-binding cassette sub-family B member 6 (Homo sapiens) (UniProt Q9NP58); assay: ABCB6 transporter inhibitors, primary screen, K562-ABCB6 cells, flow cytometry, MLPCN library (AID 602162); conditions: K562-ABCB6 porphyrin accumulation, 1 h, at 10 µM, active compounds read low;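 also: signal is porphyrin accumulated inside mitochondria; 100% equals median channel fluorescence of DMSO control wells; lower ratio means ABCB6 inhibition with less porphyrin fluorescence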
Sequence (Q9NP58 whole entry, looked up): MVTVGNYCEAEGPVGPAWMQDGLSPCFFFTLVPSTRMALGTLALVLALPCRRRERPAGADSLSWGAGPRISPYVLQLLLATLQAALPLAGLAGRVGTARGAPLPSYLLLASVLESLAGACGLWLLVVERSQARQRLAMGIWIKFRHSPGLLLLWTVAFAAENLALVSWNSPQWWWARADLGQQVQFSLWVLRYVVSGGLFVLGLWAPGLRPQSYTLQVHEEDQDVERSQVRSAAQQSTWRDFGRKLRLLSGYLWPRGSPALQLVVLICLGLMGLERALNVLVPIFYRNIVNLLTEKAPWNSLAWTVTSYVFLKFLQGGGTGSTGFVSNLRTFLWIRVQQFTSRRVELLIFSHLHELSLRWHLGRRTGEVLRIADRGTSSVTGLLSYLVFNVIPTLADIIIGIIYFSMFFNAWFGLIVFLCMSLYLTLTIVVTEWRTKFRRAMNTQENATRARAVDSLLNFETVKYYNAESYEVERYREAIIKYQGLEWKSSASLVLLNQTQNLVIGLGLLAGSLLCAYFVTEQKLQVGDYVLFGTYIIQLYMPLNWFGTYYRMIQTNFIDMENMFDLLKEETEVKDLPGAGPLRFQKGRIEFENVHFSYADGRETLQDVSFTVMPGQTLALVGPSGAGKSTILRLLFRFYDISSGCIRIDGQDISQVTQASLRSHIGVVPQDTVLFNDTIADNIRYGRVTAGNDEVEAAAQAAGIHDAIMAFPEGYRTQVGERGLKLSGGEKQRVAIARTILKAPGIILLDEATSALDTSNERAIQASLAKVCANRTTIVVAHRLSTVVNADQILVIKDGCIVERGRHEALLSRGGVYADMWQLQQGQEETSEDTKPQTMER

Fluorescence ratio to DMSO, inactive:
O=C(/C=C/c1ccccc1)Oc1coc(CSc2ncccn2)cc1=O 104%
C/C(CCc1ccccc1)=N\NC(=O)c1ccc(CN2CCOCC2)cc1 97%
O=C(NC1CCCCC1)c1ccc2c(=O)n(CC3CCCO3)c(=O)[nH]c2c1 (stereo not given) 97%
COCCNc1cc(-c2ccccc2)nc2cc(-c3cccc(F)c3)nn12 97%
COc1ccc(C(=O)NC2CC2)cc1OC1CCN(C/C=C/c2ccccc2)CC1 95%
CCCCN(C(=O)CSCC(=O)Nc1ccc(OC)cc1)c1c(N)n(CCC)c(=O)[nH]c1=O 99%
CCn1c(SCC(=O)Nc2ccc3c(c2)OCCO3)nnc1C(C)C 88%
Cc1cccc(C)c1NC(=O)Nc1ccccc1-n1ccnc1 96%
O=C(CSc1nnc(Nc2ccccc2F)s1)NC1CCCC1 101%
CC1CCN(C(NC(=O)c2ccco2)C(=O)c2ccccc2)CC1 (stereo not given) 99%
CN(C(=O)c1ccccc1)c1nccnc1C#N 98%
Cn1ccnc1SCC(=O)Nc1ccc2c(c1)OCCO2 101%
Cn1c(=O)c2cc(NC(=O)NCCc3cccs3)ccc2n1Cc1cccc(C(F)(F)F)c1 100%
COc1ccc(CCNS(=O)(=O)c2ccc(C(=O)NCc3ccco3)cc2)cc1OC 100%
Cc1ccc(C(=O)Nc2ccccc2-c2ccccc2)cc1S(=O)(=O)Nc1ccccc1 99%
Cc1ncn2cc(-c3ccc(Cl)cc3Cl)[nH]c(=O)c12 96%
Fc1cccc(Cc2noc(CN3CCN(c4cnccn4)CC3)n2)c1 95%
OCCC1CN(Cc2cccc(O)c2)CCN1CCc1ccccc1 (stereo not given) 93%
O=C(CS(=O)(=O)Cc1ccccc1)Nc1cccnc1 93%
CC(Oc1ccccc1)C(=O)NN1Cc2ccccc2C1=N (stereo not given) 99%
COc1c(O)ccc2c1CN1CCc3cc4c(cc3C1C2)OCO4 (stereo not given) 102%
O=C1CCCC2=C1C(c1cccs1)CC(=O)N2c1ccc(F)cc1 (stereo not given) 95%
CSC1=NN(c2ccccc2)CN(c2ccccc2)N1C 98%
COc1ccc(OC)c(C(=O)NC(CC(N)=O)c2ccc(N3CCC(N4CCCCC4)CC3)c([N+](=O)[O-])c2)c1 (stereo not given) 92%
O=C(CSc1nncs1)NC1CCCc2ccccc21 (stereo not given) 104%
O=C(NCCS(=O)(=O)N1CCN(c2ccccc2)CC1)c1ccco1 98%
O=C(NCc1ccco1)C(c1ccncc1)N(C(=O)Cn1nnc2ccccc21)c1ccccc1 (stereo not given) 94%
CCC(c1nnnn1-c1ccc2c(c1)OCCO2)N1CCN(c2ccc(C(F)(F)F)cn2)CC1 (stereo not given) 99%
O=c1ccc2cc(S(=O)(=O)N3CCN(c4ccccc4)CC3)ccc2o1 98%
Cc1cccc(N2CCN(C(=O)c3cnn4c(C(F)F)cc(-c5ccccc5)nc34)CC2)c1C 97%
O=C(Nc1ccccc1C(=O)N1CCCCCC1)c1ccccc1Cl 99%
CC1(C(=O)Nc2ccc3c(c2)OCCO3)CCN1C(=O)Cc1cc(F)ccc1F (stereo not given) 100%
CN(CC(=O)Nc1cccc(F)c1)C(=O)C1CSC2(C)CCC(=O)N12 (stereo not given) 96%
CCCNS(=O)(=O)c1ccc2c(c1)CCCN2C(C)=O 75%
COC(=O)c1ccc(C2NC(=O)NC(C)=C2C(=O)N(C)C)cc1 (stereo not given) 117%
Cc1cccc(NC(=O)c2ccc(OCC(=O)NCc3ccccc3)cc2)c1C 97%
CCOc1cc2[nH]c(=S)n(Cc3ccc(C(=O)NCCOC)cc3)c(=O)c2cc1OCC 98%
CC(=O)N1CCc2cc(S(=O)(=O)NC3CCCCC3)ccc21 97%
O=C(c1cnn2ccccc12)N1CCc2ccccc21 103%
CCOc1cc(/C=C2/N=C(c3ccc(C(C)(C)C)cc3)OC2=O)cc(Cl)c1OS(C)(=O)=O 102%
O=C1NC2(CCCCCC2)C(=O)N1CCS(=O)(=O)Oc1ccccc1 96%
Cc1cnc(C(=O)OCc2c(C)cc(C(C)(C)C)cc2C)cn1 104%
Cc1ccc(SCCC(=O)NCc2ccccn2)cc1 98%
O=C(OCC(=O)N1CCCCC1)c1ccc(OC(F)(F)F)cc1 95%
CCOc1ccc(C(=O)COC(=O)c2ccc(-n3cnnn3)cc2)cc1 101%
COc1ccccc1N1CCN(C(=O)c2cc(=O)c3cc(C)cc(C)c3o2)CC1 101%
CCCCC(O)C1=C[N+](=O)CC=C1 (stereo not given) 92%
ON=C1/C(=N\O)CC2(C/C1=N/O)OCCO2 103%
Cc1ccc2[nH]c3c(=O)n(CC(=O)NCCc4ccc(Cl)cc4)ncc3c2c1 96%
COc1ccc(CC(=O)NCc2nnc(SCC(=O)Nc3ncc(C)s3)n2C)cc1 103%
CCOC1=C2[C@H]([C@H]3C(=O)N(c4ccccc4)C(=O)[C@H]3C1)[C@@H](c1ccccc1)N(S(=O)(=O)c1ccc(C)cc1)[C@H]2c1ccccc1 104%
O=C(CN1C(=O)NC2(CCCC2)C1=O)Nc1ccc(F)c(F)c1F 104%
CCOC(=O)C1=C(C)NC2=C(C(=O)CC(C)(C)C2)C1c1ccsc1 (stereo not given) 100%
Cc1cc(C(=O)CSc2nc(N)cc(=O)[nH]2)c(C)n1CCc1ccc(Cl)cc1 95%
CCOc1ccc2[nH]c3nc(SCC(=O)NC4CCCC4)nnc3c2c1 96%
COc1ccc(-c2cnc(SCCNC(=O)c3ccc4c(c3)OCO4)[nH]2)cc1 98%
CCc1ccccc1OCC(=O)Nc1ccc(C)c(S(=O)(=O)N2CCCCCC2)c1 90%
CCOC(=O)CSc1nc(N2CCOCC2)c2c(c1C#N)CC(C(C)C)OC2 (stereo not given) 97%
CS(=O)(=O)N(CC(=O)N1CCc2ccccc2C1)c1ccc(Br)cc1 95%
CCCOP(=O)(c1ccc(N(C)C)cc1)C(O)c1cc(OC)c(OC)c(OC)c1 (stereo not given) 94%
CCOC(=O)c1cc(-c2sc(NC(=O)c3ccccc3)nc2C)n(-c2ccc(Br)cc2)n1 90%
N#Cc1cccc(NC(=O)C2CCCN(C(=O)c3ccc(Cl)cc3)C2)c1 (stereo not given) 104%
CCOC(=O)C1CCCN(C(=O)COc2ccc(N(C)S(=O)(=O)c3ccc(C)cc3)cc2)C1 (stereo not given) 98%
Cc1ccc(S(=O)(=O)N2CCC(Oc3ccc(-n4cnnn4)cc3)CC2)cc1 96%
COc1ccc(CCNC(=O)CN(c2ccccc2)S(C)(=O)=O)cc1OC 95%
CC(=O)c1cccc(NC(=O)CN2C(=O)c3cccnc3Oc3ccc(Cl)cc32)c1 114%
CS(=O)(=O)N1CCC(C(=O)N2CCN(c3ccccc3)CC2)CC1 108%
O=C(COc1nsnc1N1CCOCC1)Nc1ccccc1Cl 95%
O=C(Nc1cc(=O)[nH]c2ncnn12)c1ccccc1Cl 101%
COc1cc2c(cc1OC)C(c1cccc([N+](=O)[O-])c1)=NCC2 100%
CC(C)(C)n1cnnc1Sc1ccc([N+](=O)[O-])cn1 101%
O=C1OC(Oc2ccc(Br)cc2)(c2ccccc2)c2ccccc21 (stereo not given) 93%
NC(=O)c1ncc(C(F)(F)F)cc1Oc1ccc(F)cc1 91%
COc1ccc(/C=C(\NC(=O)c2ccc(OCC(C)C)cc2)C(=O)OCc2ccco2)cc1 100%
CN(Cc1ccccc1)C(=O)CCC1CCN(C(=O)c2ccco2)CC1 90%
CCN(CC(=O)Nc1ccc(NC(C)=O)cc1)C(=O)C1CC(=O)N(c2ccc3c(c2)OCCO3)C1 (stereo not given) 91%
CC(C)C(=O)N1CCN(c2nc(-c3ccccc3)c3c(c2C#N)CC(C)(C)OC3)CC1 111%
Nc1nc(SCc2cccc(Br)c2)n[nH]1 98%
Fc1ccccc1OCCSc1nc2ccccc2o1 89%
CC1Sc2ccc(S(=O)(=O)CCC(=O)NCc3ccccc3Cl)cc2NC1=O (stereo not given) 93%

Fluorescence ratio to DMSO, active:
Cc1cc(C(=O)CSc2nc(N)cc(=O)[nH]2)c(C)n1-c1cccc(F)c1 72%
Cc1cccc(N2CCN(C(=O)CCS(=O)(=O)c3ccc4c(c3)NC(=O)C(C)S4)CC2)c1C (stereo not given) 74%
Cc1nn(-c2ccccc2)c(C)c1C(=O)OCC(=O)NC(=O)NC1CCCCC1 74%
COC(=O)CNC(=O)c1cc(-c2ccncc2)nc2ccccc12 70%
O=C(Nc1ccccc1Cl)/C(Cl)=C(\Cl)S(=O)c1ccccc1 (stereo not given) 43%
Cc1ccc(SCC(=O)Nc2ncc(C)s2)cc1 71%
O=C(COc1ccc(-n2cnnn2)cc1)Nc1ccccc1Cl 73%
O=C(c1ccc(Cl)cc1)c1cnc(Nc2ccccc2)s1 70%
OCCC1CN(Cc2cnc(-c3ccccc3)s2)CCN1CCc1ccccc1 (stereo not given) 73%
C=CCn1c(SCC(=O)NCc2ccccc2)nnc1-c1cc(Br)ccc1O 53%
CC(C)C(=O)NCC(c1cccs1)S(=O)(=O)c1ccc(F)cc1 (stereo not given) 11%
CCS(=O)(=O)N1CCC(N2CCN(c3ccccc3)CC2)CC1 70%
CC1(C)Cc2c(C#N)c(SCc3nc4ccccc4[nH]3)nc(N3CCOCC3)c2CO1 74%
Cc1cc(C)cc(NC(=O)NCc2ccccn2)c1 58%
COc1ccccc1C(=O)C(O)c1ccccc1OC (stereo not given) 73%
